From PubChem
Most compounds without a hit are left out; they make up all but 3.5% or so of the library.
FBW7 act = human FBW7 E3 ligase activation, primary screen; normalized activity (activation), % at 26.1 µM; AlphaScreen FBW7–phospho-cyclin E peptide binding, activator screen; 650,000 compounds, 0.13% hits; in the data active = normalized activity above about 1.9%;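 also: purified mutant Fbw7 with reduced substrate affinity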
MITF primary = blocks human microphthalmia-associated transcription factor; inhibition, % at 2.6 µM; 650,000 compounds, 0.91% hits; AlphaScreen MITF homodimerization, bead proximity signal; O75030; in the data active = inhibition above about 50%;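 also: 0% = vehicle wells with protein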
TEAD-YAP block = TEAD-YAP interaction inhibition; 640,000 compounds, 1.4% hits; AID 1259422; HEK-TIYL cells, TEAD-Gal4/YAP UAS-luciferase luminescence; inhibition, % at 9.12 µM; in the data active = inhibition above about 32%;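 also: 0% = median of test compound wells and 100% = reference inhibitor wells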
GPR151 ag = activators of human GPR151. PathHunter beta-arrestin GPR151 cells, luminescence. activation, % at 11.2 µM. 650,000 compounds, 1% hits; in the data active = activation above about 4.9%;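 also: 0% = median of compound wells and 100% = cells with positive control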
Target sequence (Q8TDV0 whole entry, looked up): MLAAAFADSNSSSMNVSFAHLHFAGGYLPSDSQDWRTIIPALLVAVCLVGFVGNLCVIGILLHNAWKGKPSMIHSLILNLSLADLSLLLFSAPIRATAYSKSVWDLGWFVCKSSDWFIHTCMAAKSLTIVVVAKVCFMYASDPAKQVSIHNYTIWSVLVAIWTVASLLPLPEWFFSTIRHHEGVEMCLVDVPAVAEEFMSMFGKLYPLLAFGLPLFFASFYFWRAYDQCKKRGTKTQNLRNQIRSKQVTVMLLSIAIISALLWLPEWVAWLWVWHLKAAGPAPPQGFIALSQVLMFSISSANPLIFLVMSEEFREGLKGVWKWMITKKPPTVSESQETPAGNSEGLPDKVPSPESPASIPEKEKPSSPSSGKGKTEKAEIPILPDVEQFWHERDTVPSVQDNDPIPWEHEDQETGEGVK
Active calls of the source: *; . = not tested or not shown; ! = a repeat was not active.

SMILES	FBW7 act	MITF primary	TEAD-YAP block	GPR151 ag
Cc1ccc(N2C(=O)c3cccc4c(N)ccc(c34)C2=O)c2cccnc12	0.2	7.3	62.5*	0.9
COc1ccc2nc(NC(=O)c3nn(C)cc3C)sc2c1	3.6*	-3.1	-19.0	-8.6
CCn1c(=O)c2c(nc3n2CCCN3c2ccc(Br)cc2)n(C)c1=O	-0.1	1.8	0.7	-0.4
C/C(CC(C)C)=N\NC(=O)c1cccc(O)c1	0.1	7.8	40.2*	-2.1
O=C(Cc1cccc2ccccc12)Nc1nnc(-c2cc(Cl)ccc2Cl)o1	0.0	12.6	1.3	1.7
COc1ccc(CCC(=O)N2CCC3(CC2)OCc2ccccc2O3)cc1	-0.4	-0.4	-5.2	3.7
O=C(Nc1cccc(C(=O)NC2CC2)c1)C(=O)Nc1ccc2c(c1)OCCO2	-0.1	5.7	66.1*	1.1
CC1CCN(Cc2cc(Cl)c3cccnc3c2O)CC1	-1.1	42.9	45.6*	3.8
CCCOc1ccc(C2NC(=O)NC(C)=C2C(=O)OCc2ccc3c(c2)OCO3)cc1 (stereo not drawn)	0.0	-10.6	54.9*	2.1
COc1cccc2c1C(=O)c1c(O)c3c(c(O)c1C2=O)C[C@@](O)(C(C)=O)C[C@@H]3OC1CC(N)C(O)C(C)O1 (stereo partly drawn)	0.1	34.8	.	1.5
CCCCOc1ccc(S(=O)(=O)NC(=O)NCc2ccc(OCC)cc2)cc1	0.0	-1.4	-6.5	-0.3
CCN1C(=O)C(=C2CCCC2)N(CC)C1=O	-0.2	6.0	-9.5	1.1
NC(=O)C1CCN(C2CC(=O)N(Cc3ccc(Cl)cc3)C2=O)CC1 (stereo not drawn)	0.1	-1.3	11.9	-0.4
COc1ccc(Cl)cc1C(=O)Nc1cccc(C(=O)O)c1C	-0.1	-6.5	-2.2	-1.0
COc1ccccc1-c1cnc2ccc(NCc3cc(OC)c(OC)c(OC)c3)nn12	0.0	12.3	58.8*	-0.7
COc1ccc(-c2nc(C(N)=O)c3[nH]c(=O)n(-c4ccc(F)cc4)c3n2)cc1	-0.1	-3.5	36.2*	0.5
COc1ccccc1C(=O)Nc1nc2ccc3sc(C)nc3c2s1	0.0	-19.1	52.4*	-1.7
Fc1ccc(CSc2nnnn2-c2ccc3c(c2)OCO3)c(Cl)c1	-0.1	2.3	51.0*	-0.1
Cc1noc(C)c1-c1nc(Nc2ccccc2)c2ncn(C3CCCCC3)c2n1	-0.1	6.7	75.0*	-1.1
Cc1cncc2cccc(NC3CCCN(C(=O)C(O)c4ccc(F)cc4)C3)c12 (stereo not drawn)	-0.3	12.8	45.1*	0.3
COCC(C)n1c(C)cc(C(=O)COC(=O)c2n[nH]c3ccccc23)c1C (stereo not drawn)	0.2	17.9	88.3*	-2.3
CSCCC(NC(N)=O)C(=O)Nc1ccc(NC(C)=O)cc1 (stereo not drawn)	0.1	7.8	-1.3	0.6
Cc1nc2ccccc2c(=O)n1CC(=O)N1CCOCC1	0.7	10.4	6.4	-1.5
NS(=O)(=O)c1ccc(NC(=S)NC2CCN(Cc3ccccc3)CC2)cc1	-0.2	12.6	9.6	-0.3
Cc1ccc(Oc2ccc(S(=O)(=O)N3CCOCC3)cc2C(N)=O)c(-n2nc3ccccc3n2)c1	0.1	0.3	40.5*	-0.1
SMILES	FBW7 act	MITF primary	TEAD-YAP block	GPR151 ag
O=c1c(CN2CCCC2CO)coc2ccc(Cl)cc12 (stereo not drawn)	-0.2	-3.1	-4.9	0.1
Cn1c(=O)oc2cc(S(=O)(=O)Nc3ccc(Cl)c(Cl)c3)ccc21	-0.1	0.3	-5.3	1.4
OCCN1CCN(CCCN2c3ccccc3Sc3ccc(Cl)cc32)CC1	-0.2	18.2	2.9	4.4
O=C(N/N=C/c1ccc(O)c2ncccc12)c1ccco1	-0.3	104.0*	-33.2	1.1
CC1=CC(C)(C)N2C(=O)C(=O)c3cc(OC(=O)c4ccccc4F)cc1c32	-0.3	5.1	45.0*	-0.4
COc1ccc(CNc2nc(C)c(-c3ccn(CCO)n3)s2)c(OC)c1OC	-0.1	-1.5	-12.5	0.9
COc1ccc(N2CCN(CCN3CCCCC3)CC2)cc1	0.7	81.9*	6.6	-0.8
CCOC(=O)C1CCN(c2c(Nc3cccc(SC)c3)c(=O)c2=O)CC1	0.0	0.6	55.4*	-0.2
CN1CCN(Cc2cc([N+](=O)[O-])c3cccnc3c2O)CC1	-0.1	76.0*	7.5	0.3
CN1CCN(c2ccc(NC(=O)COc3ccccc3[N+](=O)[O-])cc2)CC1	0.2	14.8	6.4	0.7
Clc1cccc(-n2cc(-c3ccccc3)c3c(NC4CCCCC4)ncnc32)c1	0.1	0.2	3.4	-1.6
C/C(=N\NC(=O)c1ccccn1)c1ccc2ccccc2c1	-0.4	-1.8	-9.3	-3.1
CCOC(=O)c1c(C)[nH]c(C(=O)C(C)Nc2ccc(OC)c(OC)c2)c1C (stereo not drawn)	-0.1	42.0	43.4*	-2.4
COc1cc(C(C)=O)ccc1OCC(O)CNCC1(N2CCCCC2)CCCCC1 (stereo not drawn)	0.3	41.7	2.1	-1.6
Cc1ccc(C(=O)Nc2nnc(SCC(=O)NCC3CCCO3)s2)cc1 (stereo not drawn)	0.1	-0.5	41.8*	0.3
CCC(=O)NC(c1cccs1)c1cc(Cl)c2cccnc2c1O (stereo not drawn)	-0.8	19.4	23.1	-0.1
CC[n+]1c(/C=C(/C)OC)sc2ccccc21	0.0	3.0	33.5*	-0.6
CC(=O)c1c(C)[nH]c(C(=O)N2CCN(c3ccc(F)cc3)CC2)c1C	-0.1	-1.0	-3.2	0.0
COc1ccccc1C(=O)NNC(=O)c1cccc(O)c1	0.0	0.3	79.2*	-2.5
CCc1ccccc1NC(=O)CN(C)C(=O)CCl	0.0	-0.6	78.9*	-1.5
CN1CCN(C(c2cccs2)c2ccc3cccnc3c2O)CC1 (stereo not drawn)	-0.5	8.7	88.5*	-1.4
CC(=O)N1c2ccc(-c3csc(NC(=O)c4ccncc4)n3)cc2CC1C (stereo not drawn)	0.0	-8.9	68.5*	0.3
FC(F)(F)c1cccc(CNc2nc(Nc3cccnc3)nc3c2ncn3-c2ccsc2)c1	0.1	9.9	55.8*	-0.1
CC(=O)Nc1cccc(NC(=O)c2ccc([N+](=O)[O-])cc2Cl)c1	0.1	16.0	0.0	0.1
CCOc1cc(C#N)c(NC(=O)c2ccco2)cc1OCC	0.1	1.9	52.1*	-0.2
SMILES	FBW7 act	MITF primary	TEAD-YAP block	GPR151 ag
NC(=O)C1CCN(CC(=O)Nc2ccccc2Cc2ccccc2)CC1	-0.1	1.2	6.0	-0.7
N=C1/C(=C/c2cn(Cc3ccc4c(c3)OCO4)c3ccccc23)C(=O)N=C2SC=CN12	0.0	7.4	12.4	2.1
COc1ccc(N=C2SC(C(=O)Nc3ccccc3OC)CC(=O)N2Cc2ccc3c(c2)OCO3)cc1 (stereo not drawn)	0.0	-5.1	3.9	0.8
Cc1ccccc1C(OCCN(C)C)c1ccccc1 (stereo not drawn)	1.9*!	-14.2	6.3	-2.0
CC(=O)Nc1ncc2c(n1)CC(C)(C)CC2=O	0.1	9.4	-1.1	0.8
CC(=O)c1ccc(NC(=O)CSc2nc(C)nc3sc(C)c(C)c23)cc1	0.0	10.3	10.9	0.6
COc1cc(/C=C/[N+](=O)[O-])ccc1OCc1cccc(C(=O)O)c1	-0.5	56.3*	77.2*	1.7
COC(=O)c1cccc(NC(=O)COc2ccc(C)cc2Br)c1	-0.1	-3.2	91.3*	0.7
